# Measured values from the supplement of paper PMC8728848.
# The entries come from a sample that favours the strongest signals as a whole.
# Tested on: GlcNAc(b1-4)GlcNAc(b1-4)GlcNAc(b1-4)GlcNAc(b1-4)GlcNAc
# Test: glycan array binding signal (z-score within array); higher = stronger binding
# Conditions: glycan notation: IUPAC condensed, linker removed
# Summary of the method: (§1)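 Columns mapping to the same glycan were averaged after glycan names were converted to IUPAC-condensed notation. The data come from 3228 arrays in the Consortium for Functional Glycomics database, limited to those with an available protein sequence. Binding is reported as a within-array Z-score averaged across arrays of one protein sequence and across linkers.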
# Sequence of PILRb (Mus musculus), Q2YSF2 (Q2YSF2 entry or part of it): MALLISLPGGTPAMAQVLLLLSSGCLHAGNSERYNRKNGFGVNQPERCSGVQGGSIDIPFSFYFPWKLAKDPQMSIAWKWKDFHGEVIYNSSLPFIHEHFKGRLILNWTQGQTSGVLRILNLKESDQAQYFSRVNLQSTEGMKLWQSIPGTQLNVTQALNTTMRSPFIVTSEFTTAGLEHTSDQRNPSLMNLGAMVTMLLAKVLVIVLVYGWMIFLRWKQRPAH
# Sequence of wLAT-1A (Homo sapiens), Q01650 (Q01650 whole entry): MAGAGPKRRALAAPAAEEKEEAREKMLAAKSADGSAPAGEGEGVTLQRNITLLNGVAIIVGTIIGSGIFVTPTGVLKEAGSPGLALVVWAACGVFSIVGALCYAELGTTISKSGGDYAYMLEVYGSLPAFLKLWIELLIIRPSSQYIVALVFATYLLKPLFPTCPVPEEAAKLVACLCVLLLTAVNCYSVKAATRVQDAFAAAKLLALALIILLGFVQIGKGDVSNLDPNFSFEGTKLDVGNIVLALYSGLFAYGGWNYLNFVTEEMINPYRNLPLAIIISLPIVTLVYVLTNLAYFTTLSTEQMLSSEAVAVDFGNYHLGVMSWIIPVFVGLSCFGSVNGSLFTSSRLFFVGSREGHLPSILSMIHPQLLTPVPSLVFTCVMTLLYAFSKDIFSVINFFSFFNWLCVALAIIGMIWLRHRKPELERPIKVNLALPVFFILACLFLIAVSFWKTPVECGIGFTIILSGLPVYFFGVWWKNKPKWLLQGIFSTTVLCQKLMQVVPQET
# Sequence of CHI3L1 (Homo sapiens), P36222 (P36222 whole entry): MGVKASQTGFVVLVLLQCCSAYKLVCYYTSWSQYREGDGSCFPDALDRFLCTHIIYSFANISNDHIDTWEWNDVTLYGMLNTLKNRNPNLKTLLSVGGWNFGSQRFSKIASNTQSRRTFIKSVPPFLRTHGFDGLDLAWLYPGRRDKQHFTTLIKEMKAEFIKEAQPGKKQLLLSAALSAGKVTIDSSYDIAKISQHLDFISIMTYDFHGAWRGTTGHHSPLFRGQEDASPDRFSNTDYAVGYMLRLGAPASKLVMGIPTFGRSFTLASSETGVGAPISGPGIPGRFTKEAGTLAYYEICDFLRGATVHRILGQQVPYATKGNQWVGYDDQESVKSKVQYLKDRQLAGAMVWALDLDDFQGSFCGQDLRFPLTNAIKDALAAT
# Sequence of Avaren (Actinomycete K97) (chain, as listed by the source): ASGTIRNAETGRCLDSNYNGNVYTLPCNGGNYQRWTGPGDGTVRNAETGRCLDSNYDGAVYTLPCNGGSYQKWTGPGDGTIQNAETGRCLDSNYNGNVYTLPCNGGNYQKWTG
# Sequence of PILRa (Mus musculus), Q2YSF3 (Q2YSF3 entry or part of it): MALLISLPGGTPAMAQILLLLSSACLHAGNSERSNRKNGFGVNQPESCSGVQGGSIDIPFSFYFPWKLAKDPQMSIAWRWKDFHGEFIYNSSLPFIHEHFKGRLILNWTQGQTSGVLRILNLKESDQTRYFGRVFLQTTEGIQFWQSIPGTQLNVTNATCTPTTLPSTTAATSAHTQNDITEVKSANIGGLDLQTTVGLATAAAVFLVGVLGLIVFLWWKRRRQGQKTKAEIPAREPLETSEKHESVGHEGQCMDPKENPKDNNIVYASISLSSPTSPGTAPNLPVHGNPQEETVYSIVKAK
# Sequence of Neurocan (Homo sapiens), O14594 (O14594 other isoform, or with tags, fused parts or gaps): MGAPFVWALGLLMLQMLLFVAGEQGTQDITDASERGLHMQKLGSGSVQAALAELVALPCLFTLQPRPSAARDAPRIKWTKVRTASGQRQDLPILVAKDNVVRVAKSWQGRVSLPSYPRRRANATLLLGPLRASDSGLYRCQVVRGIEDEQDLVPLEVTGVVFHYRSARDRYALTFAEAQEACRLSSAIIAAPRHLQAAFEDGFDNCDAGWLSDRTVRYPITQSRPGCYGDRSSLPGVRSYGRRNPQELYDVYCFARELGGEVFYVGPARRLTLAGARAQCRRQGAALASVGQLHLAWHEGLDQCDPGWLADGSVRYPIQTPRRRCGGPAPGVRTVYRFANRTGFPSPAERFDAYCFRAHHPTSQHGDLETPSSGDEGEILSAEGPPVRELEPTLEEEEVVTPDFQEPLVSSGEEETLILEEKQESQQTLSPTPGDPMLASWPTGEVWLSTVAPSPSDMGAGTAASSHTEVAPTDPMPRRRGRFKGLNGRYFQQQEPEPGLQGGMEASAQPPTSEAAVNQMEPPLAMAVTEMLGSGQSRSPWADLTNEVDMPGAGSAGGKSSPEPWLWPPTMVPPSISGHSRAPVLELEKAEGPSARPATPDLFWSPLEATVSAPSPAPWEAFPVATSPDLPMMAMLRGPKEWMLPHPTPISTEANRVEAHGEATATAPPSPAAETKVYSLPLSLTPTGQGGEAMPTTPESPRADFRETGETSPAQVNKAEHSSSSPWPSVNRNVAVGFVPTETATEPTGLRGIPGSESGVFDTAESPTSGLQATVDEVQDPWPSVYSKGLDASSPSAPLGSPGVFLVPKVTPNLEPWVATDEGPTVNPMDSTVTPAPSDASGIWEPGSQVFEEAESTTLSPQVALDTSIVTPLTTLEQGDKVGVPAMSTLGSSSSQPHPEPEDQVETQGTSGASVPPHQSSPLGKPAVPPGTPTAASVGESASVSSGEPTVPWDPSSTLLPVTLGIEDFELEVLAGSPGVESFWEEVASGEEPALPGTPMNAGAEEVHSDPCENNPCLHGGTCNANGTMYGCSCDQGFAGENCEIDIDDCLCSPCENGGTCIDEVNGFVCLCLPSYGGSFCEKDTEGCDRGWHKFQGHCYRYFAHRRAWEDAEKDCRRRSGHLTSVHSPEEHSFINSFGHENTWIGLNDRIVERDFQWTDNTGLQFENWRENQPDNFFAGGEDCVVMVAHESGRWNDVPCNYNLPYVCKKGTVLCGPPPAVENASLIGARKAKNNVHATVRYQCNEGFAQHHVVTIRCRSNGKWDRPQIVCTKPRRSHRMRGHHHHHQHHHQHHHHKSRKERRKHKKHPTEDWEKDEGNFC
# Sequence of Regenerating Gene IV (Homo sapiens), Q9BYZ8 (Q9BYZ8 whole entry, looked up): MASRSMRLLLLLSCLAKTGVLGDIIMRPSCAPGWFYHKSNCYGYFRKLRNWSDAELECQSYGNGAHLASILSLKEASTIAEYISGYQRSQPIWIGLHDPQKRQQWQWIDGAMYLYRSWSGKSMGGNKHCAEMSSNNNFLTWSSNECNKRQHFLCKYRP
row,Substance,glycan array binding signal (z-score)
1,"PILRb (Mus musculus), Q2YSF2",-0.432
2,"CHI3L1 (Homo sapiens), P36222",14.5
3,"Neurocan (Homo sapiens), O14594",-0.99
4,"Siglec-8 (Homo sapiens), Q9NYZ4",-0.111

# Tested on: GlcNAc(b1-6)GalNAc
# Test: as above
# Conditions: glycan notation: IUPAC condensed, linker removed
# Summary of the method: as §1
row,Substance,glycan array binding signal (z-score)
1,"PILRb (Mus musculus), Q2YSF2",-0.025
2,"wLAT-1A (Homo sapiens), Q01650",0.369
3,Avaren (Actinomycete K97),-0.119

# Tested on: GlcNAc3Prop(b1-4)GlcNAc
# Test: as above
# Conditions: glycan notation: IUPAC condensed, linker removed
# Summary of the method: as §1
row,Substance,glycan array binding signal (z-score)
1,"Regenerating Gene IV (Homo sapiens), Q9BYZ8",-0.463
2,"PILRa (Mus musculus), Q2YSF3",-0.331
3,"CHI3L1 (Homo sapiens), P36222",-0.044
4,"wLAT-1A (Homo sapiens), Q01650",0.213
